Reference: PubChem BioAssay (NCI)
“And” between values parts separate entries of the source, which are not always exact repeats. Identical values can stand only once. About 83,000 compounds went through this panel and 20% of them were active in at least one assay; those are over-represented in the sample as a whole.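 Testing used 96-well plates and a 48-hour single-concentration exposure. Example: -40 means 40% of the starting cells died.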 The source made the active and inactive calls. Rule for the calls: active = growth percent below 10; inactive = the rest.

The molecules below were run on TK-10 renal (assay: NCI-60 one-dose screen, 48 h (100 = growth as untreated, 0 = no growth, -100 = all killed)). Conditions: 10 µM unless noted.
With `CCOc1cc2c(cc1O)/C(=N\N)C[C@@H]1[C@@H]2CC[C@]2(C)[C@@H](O)CC[C@@H]12` the growth was 36.7% [100 µM] (inactive) and -97% [100 µM] (active). `CC1(C)CC2(C)OC(=N)C1(C#N)C2(C#N)C#N` (stereo not drawn) was tested, and the growth was -89.5% [100 µM] (active) and -77.9% [100 µM] (active). With `Cc1sccc1C(=S)Nc1ccc(Cl)c(/C=N/OC(C)(C)C)c1` the growth was -91.4% [100 µM] (active) and -90.7% [100 µM] (active). In the case of `CC(C)(C)N/N=C(\C(=O)Nc1ccc([N+](=O)[O-])cc1[N+](=O)[O-])c1nc2ccc([N+](=O)[O-])cc2[nH]c1=O`, the growth is reported as 97.2% [100 µM] (inactive) and 67.6% [100 µM] (inactive). In the case of `Cc1ccnc2[nH]c(-c3ccc(F)cc3)cc(=O)c12`, the growth is reported as 66.3% [100 µM] (inactive) and 16.9% [100 µM] (inactive). With `CC(O)c1cc2c(s1)C(=O)c1ccsc1C2=O` (stereo not drawn) the growth was -46.9% [100 µM] (active) and -98.9% [100 µM] (active). `CC(=O)NC(CS/N=N/c1nc[nH]c1C(N)=O)C(=O)O` (stereo not drawn) was tested, and the growth was 7.53% [100 µM] (active) and 4.2% [100 µM] (active). For `NC(=O)c1[nH]cnc1/N=N/SCC(N)C(=O)O` (stereo not drawn), the growth was 9.64% [100 µM] (active) and 8.09% [100 µM] (active). With `CCCn1c2c(c3ccccc3c1=O)C(=O)c1ccccc1-2` the growth was 88% [100 µM] (inactive) and 22.3% [100 µM] (inactive). With `CCOC(=O)c1nc2cc(C(F)(F)F)ccc2nc1Nc1ccc(F)cc1` the growth was 42.7% [100 µM] (inactive) and 3.59% [100 µM] (active). With `CC(=O)Oc1ccc2ccc(=O)oc2c1OC(C)=O` the growth was 62.1% [100 µM] (inactive) and 17.8% [100 µM] (inactive). In the case of `C=C1CC(O)C2C(=C)C(=O)OC2C2C(C)C(=O)CC12` (stereo not drawn), the growth is reported as -95.6% [100 µM] (active) and -97% [100 µM] (active). With `C=C1C(=O)OC2/C=C(/C)C3(O)OC(C)(CC(OC(=O)C(C)C)C12)CC3OC(C)=O` (stereo not drawn) the growth was -95.3% [100 µM] (active). With `C/C(Cl)=N/OC(=O)Nc1ccc(S(N)(=O)=O)c(C)c1` the growth was -100% [100 µM] (active). For `Nc1cc2c3c(cccc3c1)C(=O)N(c1ccc(OCCN3CCCC3)cc1)C2=O`, the growth was 33.8% [100 µM] (inactive) and -100% [100 µM] (active). `CCCCOC(=O)C1CC[C@H]2[C@@H]3CCc4cc(OC(=O)c5cccc6c(=O)c7ccccc7[nH]c56)ccc4[C@H]3CC[C@]12C` (stereo partly drawn) was tested, and the growth was -100% [50 µM] (active). For `CCCC(=O)Oc1c2ccsc2c(OC(=O)CCC)c2ccsc12`, the growth was -72.5% [100 µM] (active) and -100% [100 µM] (active). In the case of `O=c1c2ncn(C3CCCCO3)c2n(-c2ccccc2)c(=S)n1-c1ccccc1` (stereo not drawn), the growth is reported as 20.1% [100 µM] (inactive) and 23.9% [100 µM] (inactive). With `COc1ccc(CC2c3cc(OC)c(OC)c(OC)c3CC[N+]2(C)C)cc1Oc1ccc(CC2c3cc4c(c(OC)c3CCN2C)OCO4)cc1` (stereo not drawn) the growth was 85.8% [100 µM] (inactive) and 47.5% [100 µM] (inactive). In the case of `COc1cc2c(cc1-c1coc3cc(OCC=C(C)C)ccc3c1=O)OCO2`, the growth is reported as 5.74% [100 µM] (active) and 19.4% [100 µM] (inactive). In the case of `CC1OC(OC2C(O[C@H]3CC[C@@]4(C)C(=CC[C@H]5[C@@H]6C[C@@H]7O[C@]8(CC[C@H](C)CN8)[C@@H](C)[C@@H]7[C@@]6(C)CC[C@@H]54)C3)OC(CO)C(O)C2OC2OC(CO)C(O)C(O)C2O)C(O)C(O)C1O` (stereo partly drawn), the growth is reported as 95.2% [100 µM] (inactive) and -95% [100 µM] (active). `COC(=O)C(=O)C(C(=O)C(=O)Nc1ccccc1C(=O)OC)c1nc2ccc(C(=O)c3ccccc3)cc2[nH]c1=O` (stereo not drawn) was tested, and the growth was 82.4% [100 µM] (inactive) and 16.6% [100 µM] (inactive). For `CC#CC#C/C=C1/C=CC2(CCCCO2)O1` (stereo not drawn), the growth was 112% [100 µM] (inactive) and -41.5% [100 µM] (active). In the case of `CCCCCCCCCCCCCC1=C(O)C(=O)C(CC2=C(O)C(=O)C(CCCCCCCCCCCCC)=C(O)C2=O)=C(O)C1=O`, the growth is reported as 33% [100 µM] (inactive) and -1.5% [100 µM] (active). `COc1ccc(C2=C(N)c3ccccc3C2=O)cc1` was tested, and the growth was 79.7% [100 µM] (inactive) and -100% [100 µM] (active). `N#C/C(=C\c1ccccc1)C(=O)Nc1nnc(-c2ccccc2)o1` was tested, and the growth was 88.2% [100 µM] (inactive) and 4.58% [100 µM] (active). For `C#CCn1c2c(c3ccccc3c1=O)C(=O)c1ccccc1-2`, the growth was 17.2% [100 µM] (inactive) and -69.9% [100 µM] (active). In the case of `O=c1c(-c2ccc3c(c2)OCO3)coc2c3c(ccc12)OCO3`, the growth is reported as -27.5% [100 µM] (active) and -100% [100 µM] (active). With `CC#CC#C/C=C1\C=CC2(OC=CC2OC(C)=O)O1` (stereo not drawn) the growth was -20.2% [100 µM] (active) and -81% [100 µM] (active). For `O=[N+]([O-])c1cccc(-c2ncnc(-c3cccc([N+](=O)[O-])c3)n2)c1`, the growth was 38.8% [100 µM] (inactive) and -100% [100 µM] (active). `CN(C)CCNc1ccc(NCC[N+](C)(C)Cc2ccc([N+](=O)[O-])cc2)c2c1C(=O)c1c(O)ccc(O)c1C2=O` was tested, and the growth was 91.1% [100 µM] (inactive) and -23.2% [100 µM] (active). In the case of `Cc1ccc(/C=N/Nc2cc(C)c3ccccc3n2)s1`, the growth is reported as -63.7% [100 µM] (active) and -75.8% [100 µM] (active). In the case of `O=C1c2c(O)ccc(O)c2C(=O)c2c(NCCNC(=O)C(O)C(O)C(O)C(O)CO)ccc(NCCNC(=O)C(O)C(O)C(O)C(O)CO)c21` (stereo not drawn), the growth is reported as -82.4% [100 µM] (active) and -95.9% [100 µM] (active).
